This is one part of a sample in which hits are shown more often than they occur.
TTR transcr act: activators of transthyretin transcription; SH-SY5Y TTR promoter Gaussia luciferase, luminescence; 100% = recombinant luciferase protein wells; activation, % at 16.7 µM; hit rate 1.3% among 92,000;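 active means activation above the mean of all tested compounds plus 3 SD, cut at about 9.5% in these data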;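 further: cells exposed to compounds for one day before reading; 0% = median of all test compound wells on the plate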
Starred values were filed as active, the others as inactive.

`Cn1nccc1C(=O)Nc1nnc(C2CC2)s1` gave TTR transcr act -1.0.
Screening CCOC(=O)c1c(C=O)c(C)n(Cc2ccc(Cl)cc2)c1C returned TTR transcr act -3.2.
Screening COc1ccc(/C=C2\N=C3CCCCCN3C2=O)cc1 returned TTR transcr act 2.6.
`CCN(CC)CCNC(=O)Cc1nn(Cc2ccccc2)c(=O)c2ccccc12` gave TTR transcr act 0.2.
Screening CCOCCCNCC(=O)Nc1ccccc1N1CCOCC1 returned TTR transcr act 20.7*.
`Cc1nn2c(N3CCN(C(=O)c4ccco4)CC3)cc(C(C)(C)C)nc2c1-c1ccccc1` gave TTR transcr act 10.1*.
Screening CCOC(=O)c1ccc(N=Nc2c(C)[nH]n(-c3ccccc3)c2=O)cc1 returned TTR transcr act 0.4.
COC(=O)[C@]12C[C@H](CC(=O)NCc3cccc(C(F)(F)F)c3)C(=O)N(CCC3=CCCCC3)C1=C[C@H](C1CCCC1)O[C@@H]2C was read as TTR transcr act -0.2.
Screening O=C(NCc1cccc(Cl)c1)N1CCN(S(=O)(=O)c2ccccc2F)CC1 returned TTR transcr act -0.5.
`CCN1CCCCC(NC(C)=O)C1=O` (centres undefined) gave TTR transcr act -0.4.
For CCN1C(=NCCCOC(C)C)N[C@@H](c2ccccc2)[C@H](C(=O)OC)[C@H]1C the results were TTR transcr act 11.6*.
Screening CCOC(=O)c1cnn(-c2ccccc2)c1NC(=O)CCl returned TTR transcr act -1.1.
`O=C(OCc1cn(Cc2cccc(Cl)c2)nn1)N1CCCC1` gave TTR transcr act 1.0.
For CN(C)S(=O)(=O)NCC1CCCN(Cc2ccc(-c3ccccc3)cc2)C1 (centres undefined) the results were TTR transcr act -0.4.
`CC(C)[C@@H]1OC(=O)[C@@H]2CCCN2C(=O)[C@H](C)OC(=O)[C@H](C)[C@@H](C(C)C)NC(=O)[C@@H]2CCCN2C(=O)[C@H]([C@H](C)Cc2ccccc2)NC(=O)[C@@H]2CCCN2C(=O)[C@@H](C(C)C)N(C)C1=O` gave TTR transcr act -0.2.
`COCCNC(=S)N(CCO)Cc1cc2cc3c(cc2[nH]c1=O)OCCO3` gave TTR transcr act -1.2.
`O=C(NCC(c1ccccc1)c1ccccc1)[C@H](Cc1ccccc1)NC1(C(=O)NC2CCCCC2)CCOCC1` gave TTR transcr act -1.0.
For CN(CCc1ccccc1)C(=O)c1cccc(NC(=O)Cc2cccc(NC(=O)C3CCN(C(=O)C4CCCCC4)CC3)c2)c1 the results were TTR transcr act -2.2.
For CO[C@H]([C@H](C)/C=C/N(C)C=O)[C@@H](C)C(=O)CC[C@H](C)[C@H](O)[C@H](C)[C@H]1OC(=O)/C=C/C(C)=C/C[C@H](O)C[C@@H]2C=CC[C@@H](C[C@H](OC)[C@@H](C)[C@@H](OC)C[C@@H](OC)[C@@H]1C)O2 the results were TTR transcr act 3.4.
O=S(=O)(c1ccc(SCc2c(F)cccc2Cl)nc1)N1CCCC1 was read as TTR transcr act -0.8.
COc1cccc(C(=O)C2CCCN(C(=O)c3ccc(C#CC(C)(C)O)cc3)C2)c1 (centres undefined) was read as TTR transcr act 0.2.
For O=C(NC12CC3CC(CC(C3)C1)C2)c1ccccc1O the results were TTR transcr act 9.9*.
`Cc1nn(-c2ccccc2)c(C)c1C(=O)NCCc1ccccc1` gave TTR transcr act -0.6.
`COC(=O)[C@H]1[C@@H](C)N(CCc2cc(OC)c(OC)c(OC)c2)C(=O)N[C@H]1c1ccccc1` gave TTR transcr act -1.0.
`C=C(C)Cn1c(Sc2nnc(C)s2)nc2c1c(=O)[nH]c(=O)n2C` gave TTR transcr act 12.4*.
For COc1ccc(-c2nc3ccccc3c(=O)n2Cc2ccccc2)cc1COc1ccc(NC(C)=O)cc1 the results were TTR transcr act 3.1.
`CCOC(=O)[C@@]12CCC3=C1N(CCC3)C(=O)[C@H](CC(=O)NCc1ccc(C)o1)C2` gave TTR transcr act -0.6.
`Clc1ccc(OCCOc2ccc(Br)nc2Br)c(Cl)c1` gave TTR transcr act 0.9.
CN(CCOc1ccc(-c2ccn(S(=O)(=O)c3c(Cl)cccc3Cl)n2)cc1)c1ccccn1 was read as TTR transcr act 15.3*.
For COc1cccc(OCCn2cccc2/C=C2/C(=N)N3OC(C)=CC3=NC2=O)c1 the results were TTR transcr act 2.2.
For O=C(OCC#CCSc1nnc(-c2ccccc2)o1)c1ccc(F)cc1 the results were TTR transcr act -0.5.

High-throughput results (PubChem BioAssay)
